Laboratory results: the supplement of paper PMC7156485
Where “and” joins values, the source holds several entries; their conditions need not be identical. Identical values can stand only once. ± gives the standard deviation of the averaged measurements.
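Further: TDF denotes transformed human dermal fibroblasts of mesenchymal origin.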

Each molecule was assayed on HCC1569 (assay: cell number relative to DMSO (% of DMSO); higher = more cells (less growth inhibition / toxicity)). Conditions: concentration: 10 µM; 24 h.
Method in brief: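 Treatment: HCC1569 and TDF cells, 800 per well in 384-well plates with RPMI and 10% FBS, were given compounds at 10 µM for 24 h at 37 °C, in triplicate. Readout: after 3.7% formaldehyde fixation, cells were stained with a rabbit anti-H1.0 antibody, an AlexaFluor 647 secondary and DAPI. Reported values are H1.0 nuclear intensity or cell number as percent of the plate control, taken as the median of replicates, with positional smoothing for HCC1569.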
`O=C1NC(=O)C(c2c[nH]c3ccccc23)=C1c1c[nH]c2ccccc12` [Bisindolylmaleimide IV] showed a cell number of 91.2.
Molecule `O=C1c2ccccc2-c2nc3nnnn3nc21` [PDK1/Akt/Flt Dual Pathway Inhibitor] has a cell number of 41.8.
`CCN(CC)CCNC(=O)c1c(C)[nH]c(C=C2C(=O)Nc3ccc(Cl)cc32)c1C` showed a cell number of 22.9.
In the case of `Cc1cc(Nc2ccc(NC(=O)c3ccc(Nc4ccnc5ccccc45)cc3)cc2)nc(N)n1`, the cell number is reported as 13.5.
Work on `C[n+]1cc2c3c(ccc2c2ccc4cc5c(cc4c21)OCO5)OCO3.[Cl-]` [Sanguinarine chloride] yielded a cell number of 15.1.
For `CCCCCCCCCCCCCCCCCCOCC(COP(=O)([O-])OCC[N+](C)(C)C)OC` (configuration not stated), the cell number was 51.3 and 99.9.
With `COS(=O)(=O)[O-].C[n+]1c2ccccc2nc2ccccc21` [5-methylphenazin-5-ium methyl sulfate] the cell number was 28.1.
In the case of `C=CC(=O)N1C/C(=C\c2ccc([N+](=O)[O-])cc2)C(=O)/C(=C/c2ccc([N+](=O)[O-])cc2)C1` [1-acryloyl-3,5-bis((E)-4-nitrobenzylidene)piperidin-4-one], the cell number is reported as 17.5.
In the case of `Clc1ccc(N/N=C(\c2ccccc2)c2ccccn2)nc1`, the cell number is reported as 73.1.
In the case of `Cc1ccccc1N(C)C(=O)c1ccc(S(=O)c2nccs2)c([N+](=O)[O-])c1` (configuration not stated), the cell number is reported as 9.73.
`NC(=O)Nc1cc(-c2cccc(F)c2)sc1C(=O)NC1CCCNC1` (configuration not stated) was tested, and the cell number was 19.9.
`CC(=O)C1(O)Cc2c(O)c3c(c(O)c2C(OC2CC(N)C(O)C(C)O2)C1)C(=O)c1ccccc1C3=O` (configuration not stated) [Idarubicin] was tested, and the cell number was 49.1 ± 12.
